PLK1 PBD inh: inhibitors of human PLK1 polo-box domain binding; P53350; Potency, µM, actives largely listed as inhibitors; 360,000 tested, 2.8% active; Plk1 PBD binding of FITC phosphopeptide, fluorescence polarization; also: series mostly up to about 57 µM; nearly all actives have a fitted effect of over 65% in size
G9a block: blocks human histone lysine methyltransferase G9a; Q96KQ7; G9a H3K9 monomethylation, AlphaScreen, 2 h; Potency, µM (series often up to 102 µM), most hits filed as inhibitors; 350,000 tested, 8.8% active; AID 504332; also: nearly all actives have a fitted effect of over 75% in size
Target sequence (Q96KQ7 913-1193 limits assumed): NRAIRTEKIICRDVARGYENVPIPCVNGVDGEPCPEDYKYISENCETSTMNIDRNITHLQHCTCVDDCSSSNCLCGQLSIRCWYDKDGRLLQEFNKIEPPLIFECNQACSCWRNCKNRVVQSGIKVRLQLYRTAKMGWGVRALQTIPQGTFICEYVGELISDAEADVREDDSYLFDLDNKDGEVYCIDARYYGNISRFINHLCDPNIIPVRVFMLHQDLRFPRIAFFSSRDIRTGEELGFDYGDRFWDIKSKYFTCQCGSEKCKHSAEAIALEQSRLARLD
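G9a (20 nM) preincubated 15 min RT with compounds, then 500 nM biotinylated H3K9 peptide and 20 uM SAM added; 2 h RT reaction. Monomethyl-H3K9 product detected by AlphaScreen with anti-H3K9me1 antibody, streptavidin donor and anti-rabbit IgG acceptor beads.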
HP1b chromo inh: blocks HP1-beta chromodomain binding to methylated histone tails; Potency, µM (series often up to 114 µM), usual class: inhibitors; AlphaScreen HP1-beta / biotin-H3K9me3 peptide binding; 390,000 tested, 0.56% active; also: nearly all actives have a fitted effect of over 70% in size
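HP1-beta protein (50 nM final) preincubated 30 min at room temperature with biotinylated H3(1-18)K9me3 peptide (50 nM) in PBS pH 7.4, 0.01% Tween-20, then compound added for 30 min. AlphaScreen streptavidin donor/nickel chelate acceptor beads (10 ug/mL final), 30 min dark, luminescence read.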
JMJD2A Tudor inh: JMJD2A Tudor domain (human) inhibition | O75164 | AlphaScreen JMJD2A-Tudor / H3K4me3 peptide binding | Potency, µM (series often up to 114 µM), most hits filed as inhibitors | 390,000 tested, 4.4% active | AID 504339; also: nearly all actives have a fitted effect of over 50% in size
VDR inhibitor: blocks the human vitamin D receptor; P11473; 400,000 tested, 0.93% active; VDR-SRC2-3 peptide fluorescence polarization, 2 h; Potency, µM, hits mostly inhibitors
Target sequence (P11473 whole entry, looked up): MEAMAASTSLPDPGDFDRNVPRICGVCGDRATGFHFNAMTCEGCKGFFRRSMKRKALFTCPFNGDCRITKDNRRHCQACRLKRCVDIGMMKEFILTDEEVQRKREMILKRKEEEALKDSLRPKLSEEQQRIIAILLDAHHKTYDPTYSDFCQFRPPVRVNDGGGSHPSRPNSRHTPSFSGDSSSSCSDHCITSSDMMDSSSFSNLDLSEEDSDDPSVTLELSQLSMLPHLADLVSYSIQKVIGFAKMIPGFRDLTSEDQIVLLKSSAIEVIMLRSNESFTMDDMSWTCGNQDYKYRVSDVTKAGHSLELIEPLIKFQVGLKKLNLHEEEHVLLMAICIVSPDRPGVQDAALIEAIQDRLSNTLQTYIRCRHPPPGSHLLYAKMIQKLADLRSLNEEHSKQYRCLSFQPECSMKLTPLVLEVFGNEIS
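Reagent solutions, kept cold and dark, are dispensed first; compounds are then pinned in at 23 nl, plates briefly spun, and incubated 2 h at ambient temperature. Inhibition of VDR–SRC2-3 peptide binding is read by fluorescence polarization.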
BAZ2B inh: blocks human BAZ2B; Q9UIF8; AlphaScreen BAZ2B-H3K14Ac peptide displacement; Potency, µM (series often up to 114 µM), actives largely listed as inhibitors; 360,000 tested, 4.4% active; AID 504333; also: nearly all actives have a fitted effect of over 60% in size
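Multi-concentration screen (max 110 uM) measuring displacement of acetylated histone H3 peptide from BAZ2B by AlphaScreen, using 50 nM protein, 50 nM peptide and 10 ug/mL streptavidin donor plus Ni-chelate acceptor beads.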
Of the large screens only hits and unclear results are named; the others gave an inactive call; ! = not active in a repeat. Shown are actives, neighbours in structure and some others; about 11% of the full set was active somewhere. Calls follow the shape of the dose curve; as a rule, active = well fitted curve in the direction sought with a large enough effect; inconclusive = small, poorly fitted or top-dose-only effect, or another doubt; inactive = no such curve, though single readings can be large; an effect the other way counts as inactive or inconclusive.

O=C(/C=N/O)NCCCn1ccnc1	G9a block inconclusive, BAZ2B inh 79µM
CC(=O)Nc1cccc(-c2ccnc3c2CC(C(=O)NCc2cccc(Cl)c2)O3)c1 (configuration not stated)	none (no result: G9a block, HP1b chromo inh, JMJD2A Tudor inh, VDR inhibitor, BAZ2B inh)
CC(=O)N1C(=O)C2(C(C#N)=C(N)Oc3n[nH]c(-c4ccccn4)c32)c2ccccc21 (configuration not stated)	PLK1 PBD inh 24µM
CC(C)c1ccc(Nc2sc(C(=O)c3ccccc3)c(N)c2S(=O)(=O)c2ccccc2)cc1	JMJD2A Tudor inh inconclusive, BAZ2B inh inconclusive (no result: PLK1 PBD inh)
CCCC[C@@H](C=O)NC(=O)[C@H](CC(C)C)NC(=O)OCc1ccccc1	VDR inhibitor 35µM (no result: PLK1 PBD inh, HP1b chromo inh, JMJD2A Tudor inh, BAZ2B inh)
Cc1ccc(S(=O)(=O)Cc2sc3ccccc3[n+]2C)cc1	G9a block 44.7µM, JMJD2A Tudor inh 22.4µM, BAZ2B inh 50.1µM
CCc1cc2c(cc3c(=O)n(CC(=O)NCCCN4CCCCCC4)nc(CC)n32)s1	G9a block 50µM
CC(C)[C@H](NC(=O)c1ccco1)C(=O)N(C)Cc1ccc(C(F)(F)F)cc1	none
CCOc1ccc(CN(C)CC(=O)Nc2ccc(N3CCOCC3)cc2)cc1OC	G9a block inconclusive
O=S(=O)(c1ccccc1)N1CCC2(CCN(c3ccccc3)CC2)CC1	none (no result: PLK1 PBD inh, HP1b chromo inh, JMJD2A Tudor inh, BAZ2B inh)
Cc1ccccc1OCc1nc(-c2ccc(Br)o2)no1	G9a block 79µM, BAZ2B inh inconclusive
COc1ccc(-c2nc(CSCC(=O)NCCCN3CCCC3=O)c(C)o2)cc1OC	PLK1 PBD inh 21µM
O=C(c1cccc(-n2cccc2)c1)N1CCN(S(=O)(=O)c2ccccc2Br)CC1	G9a block 45µM
CCCC[n+]1c(-c2ccc(Cl)cc2Cl)csc1Nc1ccccc1	G9a block 11µM, HP1b chromo inh inconclusive, JMJD2A Tudor inh 71µM, BAZ2B inh 13µM
Cc1csc(C(=O)NCC(=O)NNC(=O)c2cccc(Cl)c2)c1	none
Cc1cc2c(s1)c1cnn(Cc3ccc(Cl)cc3)c(=O)c1n2C	JMJD2A Tudor inh 45µM (no result: PLK1 PBD inh, G9a block, HP1b chromo inh, VDR inhibitor, BAZ2B inh)
Cc1nc(C)c(CCNC(=O)c2ccccc2)s1	none
COC(=O)c1cc(C(=O)OCC(=O)N(C)c2ccccc2)cc([N+](=O)[O-])c1	none
CN1CCN(C2Cc3ccccc3Sc3ccc(Cl)cc32)CC1 (configuration not stated)	G9a block inconclusive, JMJD2A Tudor inh 79µM, VDR inhibitor inconclusive
CCn1c(CSc2nnc(C)n2-c2ccccc2)nc2cc(S(=O)(=O)N(C)C)ccc21	none
CCN(CC(=O)Nc1ccc(NC(C)=O)cc1)C(=O)c1cccc(S(=O)(=O)N2CCc3ccccc3C2)c1	G9a block 3.2µM
CN(CCOc1ccccc1)CC(=O)Nc1cccc(Br)c1	G9a block 11µM, JMJD2A Tudor inh 1.6µM, BAZ2B inh inconclusive
CCSc1nc2sc3c(c2c2[n+]1CC(CBr)O2)CCCC3 (configuration not stated)	G9a block 25µM, JMJD2A Tudor inh 56µM, BAZ2B inh 56µM
NC(CSS(=O)(=O)O)=NCCC12CC3CC(CC(O)(C3)C1)C2	PLK1 PBD inh 12µM, G9a block 10µM, HP1b chromo inh inconclusive, VDR inhibitor 40µM
COc1ccc(NC(=O)Cn2c(=O)n(Cc3ccccc3)c(=O)c3sc4ccccc4c32)cc1	none (no result: PLK1 PBD inh)
N[C@@H](Cc1c[nH]c2ccc(O)cc12)C(=O)O	G9a block 8.4µM!, JMJD2A Tudor inh inconclusive, BAZ2B inh inconclusive
C=C1CCN([C@@H](C)C(=O)NCCCCCC)S(=O)(=O)c2ccccc21	none
OC[C@H]1O[C@@H](O[C@@H]2OC=C[C@H]3[C@H](O)[C@@H]4O[C@]4(CO)[C@@H]23)[C@H](O)[C@@H](O)[C@@H]1O	none (no result: PLK1 PBD inh, G9a block, HP1b chromo inh, JMJD2A Tudor inh, BAZ2B inh)
O=S(=O)(c1cccc2c(Cl)cccc12)N1CCCNCC1	G9a block 19µM! (no result: PLK1 PBD inh, HP1b chromo inh, JMJD2A Tudor inh, BAZ2B inh)
CC1(C)CC(NS(=O)(=O)c2ccc(Cl)cc2)CC(C)(C)N1	VDR inhibitor 89µM
COc1c(C)cccc1C(=O)NC(=S)Nc1cccc2nsnc12	G9a block 45µM
CC(=O)Nc1nnc(SCc2ccc(C(=O)Nc3ccccc3F)cc2)s1	G9a block 45µM
CCCCN(CCCNC(=O)c1cc(Nc2ccc(OC)cc2)nc2ccccc12)Cc1ccccc1	none (no result: PLK1 PBD inh, BAZ2B inh)
O=C(NCCCN1CCN(c2ccc(F)cc2)CC1)c1ccc2nc(Cc3ccccc3)oc2c1	JMJD2A Tudor inh inconclusive, BAZ2B inh 32µM (no result: PLK1 PBD inh)
COCc1nnc(NC(=O)c2ccc(S(=O)(=O)N(C)c3ccccc3)cc2)o1	JMJD2A Tudor inh 79µM, BAZ2B inh inconclusive
COc1ccc(NC(=O)CSc2nc3c(sc4ccccc43)c(=O)n2CCCN2CCCC2)cc1	G9a block inconclusive
Cc1ccc(NCc2ccncc2)c(Br)c1	HP1b chromo inh 28µM, JMJD2A Tudor inh 1.6µM, BAZ2B inh 22µM (no result: G9a block)
COc1ccc(CCNS(=O)(=O)c2cccc([N+](=O)[O-])c2)cc1OC	none (no result: G9a block)
COc1ccc(C(=O)N2c3ccc(C)cc3C(C)(c3ccccc3)CC2(C)C)cc1 (configuration not stated)	none (no result: PLK1 PBD inh)
CC(C)(C)n1cn[nH]c1=S	G9a block 25.1µM
COc1ccc(/C(O)=C2/C(=O)C(=O)N(CCCN(C)C)C2c2ccc(C)o2)cc1Cl (configuration not stated)	G9a block 45µM (no result: PLK1 PBD inh, HP1b chromo inh, JMJD2A Tudor inh, VDR inhibitor)
Cc1cnnn1-c1ccc(C(=O)CCl)cc1	PLK1 PBD inh 3.77µM, BAZ2B inh inconclusive
CCOC(=O)c1c(C)[nH]c(C(=O)OCC(=O)N2CCN(S(=O)(=O)c3ccccc3)CC2)c1C	none
COc1ccc(N2CCN(C(=O)c3ccc4c(c3)[nH]c(=S)n3c5ccccc5nc43)CC2)cc1	G9a block 13µM, BAZ2B inh inconclusive (no result: PLK1 PBD inh, HP1b chromo inh, JMJD2A Tudor inh, VDR inhibitor)
CS(=O)(=O)NCc1ccccc1Br	none (no result: PLK1 PBD inh, HP1b chromo inh, JMJD2A Tudor inh, VDR inhibitor)
COc1ccccc1C(=O)Nc1cccc2c1CCCC2	none
CC(C)Cn1c(=O)c2ccccc2n2c(CCC(=O)Nc3ccc(F)c(F)c3)nnc12	none (no result: PLK1 PBD inh)
O=c1c2ccccc2nc2n1CCS2	none
CCOC(=O)c1cc(-c2ccc(/C=N\n3cnnc3)o2)ccc1Cl	none
COc1ccccc1-c1nnc(SCC(=O)c2ccc(C3CCCCC3)cc2)n1Cc1ccco1	G9a block inconclusive
C=CCN(c1ccc(C(=O)NCCCn2ccnc2)cc1)S(C)(=O)=O	none

Screening results (PubChem)
